Rows were chosen to be rich in hits. Some 19% of all compounds tested hit in one or more screens of this group.
HT1080 IDH1KD tx – qHTS for induction of synthetic lethality in tumor cells producing 2HG: qHTS for the HT-1080-IDH1KD cell line | Potency, µM (series often up to 46.1 µM), usual class: cytotoxic | HT-1080 IDH1 knockdown viability, ATP luminescence, 48 h | actives 2% (n = 360,000)
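Assay cells: HT-1080 with IDH1 knockdown, 750 per well, RPMI/5% FBS. Exposure: 48 h at 37 °C following 2 h pre-incubation. Read: CellTiter-Glo luminescence; fitted concentration-response, curve class assigned.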
TDP1 cell noCPT – qHTS for Inhibitors of human tyrosyl-DNA phosphodiesterase 1 (TDP1): qHTS in cells in absence of CPT; DT40 Tdp1-/- hTDP1 cells, no CPT, ATP luminescence, 48 h; Potency, µM (top dose mostly 46.2 µM), usual class: inhibitors; actives 15% (n = 420,000); AID 686978, 2013; also: nearly all actives have a fitted effect of over 55% in size
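Readout: luminescence from CellTiter-Glo after 30 min in the dark at RT. Cells: DT40 Tdp1-/- with stable hTDP1, 400/well. Exposure: compounds alone, ≥48 hr, 37 °C.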
HT1080NT lethal – qHTS for induction of synthetic lethality in tumor cells producing 2HG: qHTS for the HT-1080-NT fibrosarcoma cell line | HT-1080-NT fibrosarcoma viability, CellTiter-Glo ATP luminescence, 48 h | Potency, µM (highest dose often 46.1 µM), most hits filed as cytotoxic | actives 1.6% (n = 360,000) | AID 686970, 2013;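 also: NT is the 2HG producing partner of a matched IDH1 knockdown line; nearly all actives have a fitted effect of over 55% in size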
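HT-1080-NT; 750 cells/well; 5% FBS RPMI; 48 h compound, 37 degrees C; CellTiter-Glo luminescence; curve fitting and curve-class assignment.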
TDP1 cell CPT – qHTS for Inhibitors of human tyrosyl-DNA phosphodiesterase 1 (TDP1): qHTS in cells in presence of CPT; chicken DT40 Tdp1-/-;hTDP1 cells + 20 nM CPT, ATP luminescence, 48 h; Potency, µM (top dose mostly 46.2 µM), actives largely listed as inhibitors; actives 12% (n = 420,000); AID 686979, 2013; also: nearly all actives have a fitted effect of over 55% in size
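Cell growth measured by CellTiter-Glo luminescence after a minimum 48 h, 37 C compound exposure with 20 nM CPT in Tdp1-knockout DT40 cells stably expressing hTDP1, seeded 400/well; qHTS titration format.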
KB-3-1 cytotox – qHTS assay for MDR1-selective chemotherapeutics: Primary screen using the parental adenocarcinoma cell KB-3-1. KB-3-1 viability, CellTiter-Glo ATP luminescence, 72 h. Potency, µM (highest dose often 46.1 µM), most hits filed as cytotoxic. actives 1.4% (n = 400,000). AID 1347075, 2019; also: nearly all actives have a fitted effect of over 60% in size
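Here the drug-naive KB-3-1 line serves as comparator for MDR sub-line selectivity; cells received compound titrations, 72 h at 37 °C, then CellTiter-Glo readout.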
KB-V1 cytotox – qHTS assay for MDR1-selective chemotherapeutics: Primary screen using the drug-selected MDR subline cells KB-V1 | actives 3.4% (n = 400,000) | KB-V1 MDR cells viability, CellTiter-Glo, 72 h | Potency, µM (series often up to 46.1 µM), hits mostly cytotoxic; also: nearly all actives have a fitted effect of over 60% in size
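Readout: CellTiter-Glo luminescence, 10 min after addition. Cells: KB-V1 MDR subline, 72 h at 37 degrees C with compound. Analysis: corrected, normalized data fitted to concentration-effect curves.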
Hits are given with their value; - = inactive; ? = inconclusive; . = not tested or not shown. Calls follow the shape of the dose curve; as a rule, active = well fitted curve in the direction sought with a large enough effect; inconclusive = small, poorly fitted or top-dose-only effect, or another doubt; inactive = no such curve, though single readings can be large; an effect the other way counts as inactive or inconclusive.

SMILES	HT1080 IDH1KD tx	TDP1 cell noCPT	HT1080NT lethal	TDP1 cell CPT	KB-3-1 cytotox	KB-V1 cytotox
O=C(c1cccc(Cl)c1)N1CCN(c2ccccn2)CC1	-	-	-	-	-	-
Cc1ccc(NS(=O)(=O)c2cccc(C(=O)NNC(=O)c3ccco3)c2)c(C)c1	-	?	-	-	-	-
CCCNC(=O)c1c(N)n(-c2cccc(OC)c2)c2nc3ccccc3nc12	-	?	-	?	-	?
Cc1csc(SCC(=O)c2c(N)n(CC(C)C)c(=O)n(C)c2=O)n1	-	21µM	-	16µM	-	-
CN(CCCNC(=O)CSc1cc(=O)n(C)c2ccc(Cl)cc12)Cc1ccccc1	?	?	?	?	-	-
CC(=O)c1cccc(NCC(=O)Nc2cccc(S(=O)(=O)N3CCCCC3)c2)c1	-	?	-	?	-	-
Cc1ccccc1N1CCN(C(=S)c2ccc(-c3cccc([N+](=O)[O-])c3)o2)CC1	-	-	-	?	-	-
N#C/C(=C/c1ccc(N2CCOCC2)o1)c1nc2ccccc2[nH]1	?	?	-	?	-	?
Cc1ccc(S(=O)(=O)Nc2cccc3ncccc23)cc1	-	-	-	?	-	?
COC1OC(c2ccccc2)=C(c2cnc(N)nc2)c2ccc(F)cc21 (configuration not stated)	-	-	-	-	-	-
CCOc1ccc2cc(S(=O)(=O)N3CCCCC3)ccc2c1	-	?	-	29µM	-	-
Cc1ccc(C(=O)NCCc2nnc3n2CCN(C(=O)c2ccnc(Cl)c2)CC3)cc1	.	-	.	-	.	.
CCOc1ccc2nc(N/C(N)=N/S(C)(=O)=O)nc(C)c2c1	-	-	-	-	?	-
CCS(=O)(=O)N1CCC(C(=O)N2CCc3ccccc3C2)CC1	-	-	-	-	-	13µM
CN1CCN(Cc2cc(COCc3ccccc3)c3cccnc3c2O)CC1	?	3.26µM	?	3.26µM	?	?
COc1ccc(CCNC(=O)COc2ccc(N(C)S(=O)(=O)c3ccc(C)cc3)cc2)cc1	-	?	-	?	-	-
Cc1cccc(-n2c(Cc3ccccc3)nnc2SCc2ccc([N+](=O)[O-])cc2)c1	-	?	-	?	?	7.31µM
Cc1ccc(SC(C)C(=O)Nc2ccccc2-c2ccccc2)cc1 (configuration not stated)	-	?	-	-	-	21µM
COc1ccc(S(=O)(=O)N2CCCCC2)cc1NC(=O)Cc1c[nH]c2ccccc12	-	15µM	-	?	-	?
Cc1ccc(S(=O)(=O)n2cccc2/C=C/[N+](=O)[O-])cc1	?	2.9µM	?	2.9µM	?	?
Cc1cccc(Cn2c(SCc3ccc(C(=O)NC4CCCC4)cc3)nc3cccnc32)c1	.	?	.	?	?	-
CC(C)CNC(=O)COC(=O)c1c2c(nc3ccccc13)/C(=C\c1cccs1)CC2	?	21µM	-	?	-	?
Cc1ccc(C)c(N2CCN(C(C(=O)NC3CCCC3)c3ccco3)CC2)c1 (configuration not stated)	?	12µM	?	?	?	?
CCN(CC)c1ccc2nc3c4ccccc4c(=O)cc-3oc2c1	-	-	-	-	-	-
COc1cccc(-c2ncn(CCc3ccccc3OC)c2C(C)C)c1	15µM	5.8µM	13µM	7.3µM	?	12µM
SMILES	HT1080 IDH1KD tx	TDP1 cell noCPT	HT1080NT lethal	TDP1 cell CPT	KB-3-1 cytotox	KB-V1 cytotox
COc1ccc(CCC2CCNCC2)cc1	-	18µM	-	?	-	-
Cc1ccc(NC(=O)c2ncn(CCCN[C@H](C)c3cccc4ccccc34)n2)cc1C	?	15µM	?	16µM	-	-
Cc1ccc(C(=O)COc2nc(C)nc3ccccc23)cc1	-	-	-	-	-	-
N[C@@H]1CCN(O)C1=O	.	-	.	-	.	.
CCOc1ncccc1C(=O)OCc1ccc(C(=O)OC)cc1	?	?	?	?	?	-
CCOC(=O)c1c(C)[nH]c(C(=O)OCC(=O)Nc2cc(C)nn2-c2ccccc2)c1C	-	18.4µM	-	?	-	?
O=C(Cn1ncc2c3ccccc3n(Cc3ccc(Cl)cc3)c2c1=O)N1CCCCCC1	.	10µM	.	13µM	-	-
O=[N+]([O-])c1cccc(S(=O)(=O)N2CCN(c3nc(-c4ccccc4)nc4ccccc34)CC2)c1	.	-	.	-	?	-
O=C1C2(CCCC13COC(c1ccc(O)cc1)OC3)COC(c1ccc(O)cc1)OC2 (configuration not stated)	-	-	-	-	-	-
COc1ccc(C2=NN(C(=O)CSc3ncccn3)C(c3ccc(C)cc3)C2)cc1 (configuration not stated)	-	18.4µM	-	?	-	23.1µM
N=c1c2c3c(sc2nc2n1CCCCC2)CCCCC3	-	12µM	-	23µM	-	-
CCCN(C)C[C@@H]1Oc2ncc(Br)cc2C(=O)N([C@@H](C)CO)C[C@H]1C	-	-	-	-	-	-
Cc1ccc(NS(=O)(=O)c2ccc(C3CCCCC3)cc2)cc1	-	?	-	?	?	21µM
O=C1C2C(c3ccccc3)CC=CC2[C@H](c2ccc3ccccc3c2)N1Cc1ccccc1 (some centres not stated)	-	23µM	-	21µM	?	-
COC(=O)Cn1c(=NC(=O)C2COc3ccccc3O2)sc2cc(S(N)(=O)=O)ccc21 (configuration not stated)	-	18µM	-	?	-	-

High-throughput results as filed in PubChem.
